# MARV entry inh: blocks Marburg virus binding or cell entry; Marburg virus pseudotype entry/binding inhibition, cell-based; Potency, µM (highest dose often 49.2 µM), for inactives: top-dose activity change, negative = inhibition, hits mostly inhibitors; 6.5% of 18,000 active; AID 720532
# Lassa entry: Lassa virus entry inhibition; AID 720533; Lassa virus pseudotyped entry inhibition, cell-based qHTS; 4.1% of 18,000 active; Potency, µM (highest dose often 49.2 µM), inactives show at the top dose activity change, negative = inhibition, most hits filed as inhibitors
# * = called active by the depositor; ? = inconclusive; · = no result shown; ! = not confirmed by another sample; [ ] = remark or other dose. Compounds with a hit are over-represented: about 8% of the library has one in this group of screens. The call rests on the fitted dose curve; tested in HEK293 cells. On the % scale 0 is the no-effect control and ±100 the full control effect; potency means the concentration at half of the fitted maximal effect.
SMILES,MARV entry inh,Lassa entry
CCN1C(=NCCc2ccc(Br)cc2)NC(c2ccccc2)C(C(=O)OC)=C1C (stereo not given),?,2%[8.59 µM]
C[C@@]12CC[C@@H]3c4ccc(O)cc4CC[C@H]3[C@H]1CC[C@H]2O,7%[17.8 µM],-12%[17.8 µM]
CCC(=O)O[C@](Cc1ccccc1)(c1ccccc1)[C@H](C)CN(C)C,28µM*,-13%
OC[C@H]1O[C@@H](n2cnc3c(NC4CCCC4)nc(Cl)nc32)[C@H](O)[C@@H]1O,13%,-17%
COc1cc(CN2CCOc3ccc(CN4CCC(Oc5cccnc5)CC4)cc3C2)ccc1F,?,-10%
CC(C)C1C(=O)N(Cc2cn(CC3CCCCC3)nn2)CCS(=O)(=O)N1Cc1ccc(-c2ccc(F)nc2)cc1 (stereo not given),?,20µM*
CN(Cc1ccco1)Cc1cc(-c2ccnc3cc(Cl)ccc23)ccc1O,-14%,-14%
COC(=O)N[C@H](C(C(=O)OC)=C(C)NCc1ccccc1)c1cccc(C)c1,15%[8.59 µM],·
CCCNC(=O)N1C2=NC(C(=O)OC)=C(C(=O)OC)[C@@H]3Nc4ccccc4[C@]23C[C@H]1C(=O)OC,3%[8.59 µM],31%[8.59 µM]
C[C@H]1CC[C@H]2C(=O)NC[C@H](O)CN2[C@H]1c1ccc(Br)cc1,-10%[8.59 µM],11%[8.59 µM]
Oc1cc[c]([Hg][Cl])cc1,3.5µM*,4.5µM*
COCOc1c2c(c(OCOC)c3c(OCOC)cccc13)C(=NNS(C)(=O)=O)C1=C2CCCC1,1%[8.59 µM],-3%[8.59 µM]
CCC(=O)O[C@@](Cc1ccccc1)(c1ccccc1)[C@@H](C)CN(C)C,6%[17.8 µM],-1%[17.8 µM]
CC1(C)O[C@@H](C(O)(c2cc(C(F)(F)F)cc(C(F)(F)F)c2)c2cc(C(F)(F)F)cc(C(F)(F)F)c2)[C@H](C(O)(c2cc(C(F)(F)F)cc(C(F)(F)F)c2)c2cc(C(F)(F)F)cc(C(F)(F)F)c2)O1,-9%[8.59 µM],-3%[8.59 µM]
CCCCCCC(=O)O[C@H]1CC[C@H]2[C@@H]3CCc4cc(O)ccc4[C@H]3CC[C@]12C,4%,32µM*

# Assay outcomes from PubChem BioAssay.
